Experimental data published in PubChem BioAssay AID1159580 (chemical genetic matrix, 2015).
Where “and” joins values, the source holds several entries; their conditions need not be identical. Identical values can stand only once. Hit rate of the full screen: of about 5,500 compounds, about 2,000 (36%) were called active. Inconclusive results (about 18%) are left out. No stated cut-off is given here; in the data, active means normalized growth mostly below about 0.91 (no sharp cut-off); inconclusive means no clear call, values can overlap the other calls; inactive means mostly above about 0.92. The list shows a part of the results.

Test: chemical genetic growth profiling, strain panel (AID 1159580);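 further: tested at 20 µM; growth read once vehicle control cultures reached saturation at 30 °C; 1 = growth at the plate median or of vehicle wells; lower values mean less growth of the strain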
Conditions: S. cerevisiae deletion strains, growth OD

Measured: normalized growth

CCCOc1ccc2nc(NC(=O)OC)[nH]c2c1
active: locus YEL003W, strain gim4, hits give low values 0.841
inactive: locus YAL021C, strain ccr4, hits give low values 1.03 | locus YAL026C, strain drs2, hits give low values 1.02 | locus YAL030W, strain snc1, hits give low values 1.02 | locus YBL061C, strain skt5, hits give low values 1.01 | locus YBR009C, strain hhf1, hits give low values 1.01 | locus YBR021W, strain FUR4, hits give low values 1.01 | locus YBR023C, strain chs3, hits give low values 1.02 | locus YBR171W, strain sec66, hits give low values 1.02 | locus YBR229C, strain ROT2, hits give low values 0.992 | locus YBR231C, strain swc5, hits give low values 1.01 | locus YBR279W, strain paf1, hits give low values 1.02 | locus YCL011C, strain gbp2, hits give low values 1.01 | locus YCL016C, strain dcc1, hits give low values 1.02 | locus YCL029C, strain bik1, hits give low values 0.974 | locus YCL061C, strain MRC1, hits give low values 1.01 | locus YCL069W, strain vba3, hits give low values 1.02 | locus YCR088W, strain abp1, hits give low values 1.02 | locus YDL005C, strain med2, hits give low values 1.02 | locus YDL035C, strain GPR1, hits give low values 1.01 | locus YDL040C, strain nat1, hits give low values 1.02 | locus YDL074C, strain BRE1, hits give low values 1.02 | locus YDL101C, strain DUN1, hits give low values 0.997 | locus YDL134C, strain PPH21, hits give low values 0.982 | locus YDL185W, strain tfp1, hits give low values 0.976 | locus YDL192W, strain arf1, hits give low values 0.97 | locus YDR001C, strain nth1, hits give low values 1.02 | locus YDR069C, strain doa4, hits give low values 1.01 | locus YDR101C, strain arx1, hits give low values 1.01 | locus YDR137W, strain rgp1, hits give low values 0.951 | locus YDR150W, strain NUM1, hits give low values 0.996 | locus YDR159W, strain sac3, hits give low values 1.01 | locus YDR162C, strain NBP2, hits give low values 0.983 | locus YDR195W, strain ref2 1.04 | locus YDR297W, strain sur2, hits give low values 1.02 | locus YDR318W, strain mcm21, hits give low values 0.977 | locus YDR334W, strain swr1, hits give low values 1.01 | locus YDR335W, strain msn5, hits give low values 1.02 | locus YDR388W, hits give low values 0.981 | locus YDR392W, strain spt3, hits give low values 0.99 | locus YDR502C, strain sam2, hits give low values 0.983 | locus YEL037C, strain rad23, hits give low values 1.01 | locus YEL061C, strain CIN8 (second series), hits give low values 1.02 | locus YEL061C, strain CIN8, hits give low values 0.999 | locus YER015W, strain faa2, hits give low values 1 | locus YER016W, strain bim1, hits give low values 1.02 | locus YER110C, hits give low values 0.968 | locus YER111C, strain swi4, hits give low values 1.01 | locus YER155C, strain BEM2 (second series), hits give low values 1.02 | locus YER155C, strain BEM2, hits give low values 0.992 | locus YER167W, strain BCK2, hits give low values 0.988 | locus YFR010W, strain ubp6, hits give low values 1.02 | locus YGL078C, strain dbp3, hits give low values 0.982 | locus YGL086W, strain mad1, hits give low values 0.989 | locus YGL167C, strain pmr1, hits give low values 1.01 | locus YGL173C, strain kem1, hits give low values 1.02 | locus YGL227W, strain vid30, hits give low values 1.02 | locus YGL240W, strain doc1, hits give low values 1 | locus YGL248W, strain PDE1, hits give low values 0.986 | locus YGL253W, strain hxk2, hits give low values 1.01 | locus YGR078C, strain PAC10, hits give low values 0.856 | locus YGR135W, strain pre9, hits give low values 0.953 | locus YGR229C, strain SMI1, hits give low values 0.983 | locus YGR252W, strain gcn5, hits give low values 0.956 | locus YHR013C, strain ard1, hits give low values 1.01 | locus YHR027C, strain rpn1, hits give low values 1.01 | locus YHR030C, strain SLT2, hits give low values 0.988 and 1.02 | locus YHR079C, strain IRE1 (second series), hits give low values 0.986 | locus YHR079C, strain IRE1, hits give low values 1.02 | locus YHR094C, strain hxt1, hits give low values 0.982 | locus YHR129C, strain ARP1, hits give low values 0.989 | locus YHR142W, strain chs7, hits give low values 1.03 | locus YHR200W, strain rpn10, hits give low values 0.98 | locus YIL066C, strain RNR3, hits give low values 0.996 | locus YIL073C, strain SPO22, hits give low values 0.964 | locus YIL125W, strain kgd1, hits give low values 0.993 | locus YIR030C, strain dcg1, hits give low values 0.983 | locus YJL092W, strain hpr5, hits give low values 1.01 | locus YJL095W, strain BCK1 (second series), hits give low values 1.02 | locus YJL095W, strain BCK1, hits give low values 1.01 and 1.06 | locus YJL115W, strain asf1, hits give low values 1 | locus YJL129C, strain trk1, hits give low values 1.03 | locus YJL134W, strain LCB3, hits give low values 0.995 | locus YJL154C, strain vps35, hits give low values 1.02 | locus YJL164C, strain tpk1, hits give low values 1.02 | locus YJL166W, strain qcr8, hits give low values 1.02 | locus YJL168C, strain set2, hits give low values 0.994 | locus YJL187C, strain SWE1 (second series), hits give low values 1.01 | locus YJL187C, strain SWE1, hits give low values 1.01 | locus YJR043C, strain POL32, hits give low values 0.991 | locus YJR066W, strain TOR1, hits give low values 0.94
